# Screening results as filed in PubChem BioAssay.
# A selection: hits, their analogues and other compounds. The true share with any hit is near 18%.
# HepG2 tox: counter-screen for TGF-b inhibitors: cytotoxicity in HepG2 cells; HepG2 CAGA-GFP viability, ATP luminescence, 18 h; Potency, µM (highest dose often 46.1 µM), inactives show at the highest dose activity change, negative = cytotoxicity, actives largely listed as cytotoxic; 0.76% of 410,000 active; also: potency is read from the fitted curve at half-maximal effect
#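 CellTiter-Glo luminescence gave cytotoxicity after 18 hours at 37 degrees C. The cells were HepG2 CAGA-GFP in 1% FBS DMEM, stimulated with 500 pg/mL TGF-beta after compound addition. %Activity was normalised to no-cell wells (complete cell-killing) and DMSO (no toxicity), and curves were fitted and classified.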
# IL1B secr inh: inflammasome signaling inhibition, IL-1 beta readout. THP-1 LPS/ATP IL-1B secretion, AlphaLISA, 16 h; hits give low values. activity change, % at 57.5 µM. 4.7% of 360,000 active. AID 743279; in the data active = activity change below about -50%; inconclusive = mostly about -30% to -49%; also: % is scaled to controls: 0 for no effect and ±100 for the full control effect
#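 Secreted IL-1B measured by AlphaLISA bead assay after 16 h compound exposure of THP-1 cells; compounds (final up to 57.5 uM) added 1 h before LPS (250 ng/mL) and ATP (1.25 mM) stimulation; lower signal means less secretion.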
# TDP1 block: TDP1 (human) enzyme inhibition. recombinant TDP1, AlphaScreen DNA substrate cleavage. Potency, µM (titrated, usually from 130 µM), without a hit: at the highest dose activity change, negative = inhibition, hits mostly inhibitors. 0.28% of 350,000 active. AID 485290; also: potency is read from the fitted curve at half-maximal effect; % is scaled to controls: 0 for no effect and ±100 for the full control effect; nearly all actives have a fitted effect of over 40% in size
# Target sequence (Q9NUW8 whole entry, looked up): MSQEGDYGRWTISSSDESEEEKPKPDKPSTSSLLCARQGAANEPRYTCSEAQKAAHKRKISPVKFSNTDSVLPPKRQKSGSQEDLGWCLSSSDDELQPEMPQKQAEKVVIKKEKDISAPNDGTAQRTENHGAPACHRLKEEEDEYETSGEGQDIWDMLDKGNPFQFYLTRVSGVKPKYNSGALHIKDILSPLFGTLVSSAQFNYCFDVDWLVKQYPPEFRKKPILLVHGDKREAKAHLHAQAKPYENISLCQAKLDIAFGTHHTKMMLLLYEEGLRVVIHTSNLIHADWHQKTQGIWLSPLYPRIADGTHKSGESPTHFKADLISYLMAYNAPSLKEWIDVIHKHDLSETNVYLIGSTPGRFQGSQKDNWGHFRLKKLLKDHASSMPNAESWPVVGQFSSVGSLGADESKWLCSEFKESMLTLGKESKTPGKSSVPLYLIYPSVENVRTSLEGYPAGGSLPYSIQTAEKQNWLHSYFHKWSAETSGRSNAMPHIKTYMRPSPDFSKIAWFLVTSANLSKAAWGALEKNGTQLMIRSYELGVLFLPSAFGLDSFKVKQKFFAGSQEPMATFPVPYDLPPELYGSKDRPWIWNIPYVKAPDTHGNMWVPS
#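 Compounds were preincubated with Tdp1 (1 nM final) for 15 min at room temperature before substrate (15 nM final) started a 5 min reaction; beads (10 ug/ml final) were then added for 10 min before AlphaScreen detection.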
# DT40 TDP1 CPT: growth inhibition of DT40 Tdp1-/-;hTDP1 cells with camptothecin (screen for TDP1 inhibitors); chicken DT40 Tdp1-/-;hTDP1 cells + 20 nM CPT, ATP luminescence, 48 h; Potency, µM (titrated, usually from 46.2 µM), inactives show top-dose activity change, negative = growth inhibition, actives largely listed as inhibitors; 12% of 420,000 active; AID 686979; also: potency is read from the fitted curve at half-maximal effect; % is scaled to controls: 0 for no effect and ±100 for the full control effect; nearly all actives have a fitted effect of over 55% in size
#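 Cell growth measured by CellTiter-Glo luminescence after a minimum 48 h, 37 C compound exposure with 20 nM CPT in Tdp1-knockout DT40 cells stably expressing hTDP1, seeded 400/well; qHTS titration format.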
# DT40 TDP1 no CPT: qHTS for Inhibitors of human tyrosyl-DNA phosphodiesterase 1 (TDP1): qHTS in cells in absence of CPT; DT40 Tdp1-/- hTDP1 cells, no CPT, ATP luminescence, 48 h; Potency, µM (highest dose often 46.2 µM), for inactives: at the top dose activity change, negative = growth inhibition, actives largely listed as inhibitors; 15% of 420,000 active; AID 686978, 2013; also: potency is read from the fitted curve at half-maximal effect; % is scaled to controls: 0 for no effect and ±100 for the full control effect; nearly all actives have a fitted effect of over 55% in size
#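 Compound effects on proliferation are scored in DT40 Tdp1-/-;hTDP1 cells in the absence of CPT. ATP levels (CellTiter-Glo luminescence) are recorded after a ≥48 hr, 37 °C incubation.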
# TGFb SMAD3 inh: blocks TGF-b signaling; HepG2 CAGA-GFP TGF-b/SMAD3 reporter, GFP fluorescence, 18 h; TGF-beta stimulated, 500 pg/mL final; AID 588855; Potency, µM (titrated, usually from 46.1 µM), inactives show at the top dose activity, negative = inhibition, most hits filed as inhibitors; 1.2% of 410,000 active; also: potency is read from the fitted curve at half-maximal effect; % is scaled to controls: 0 for no effect and ±100 for the full control effect; nearly all actives have a fitted effect of over 65% in size
#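 Inhibition was scored as loss of TGF-beta-induced (500 pg/mL final, 18 hours, 37 degrees C) GFP in HEPG2 cells carrying a CAGA-GFP reporter, in DMEM with 1% FBS. Well GFP was summed per cell; Activity was normalised to unstimulated and stimulated DMSO wells, then concentration-response fitting.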
# Active calls of the source: *; i = inactive; ? = inconclusive; . = no result shown; [ ] = dose if it differs, or a comment. Unless noted, calls follow the shape of the dose curve; as a rule, active = well fitted curve in the direction sought with a large enough effect; inconclusive = small, poorly fitted or top-dose-only effect, or another doubt; inactive = no such curve, though single readings can be large; an effect the other way counts as inactive or inconclusive.
SMILES,HepG2 tox,IL1B secr inh,TDP1 block,DT40 TDP1 CPT,DT40 TDP1 no CPT,TGFb SMAD3 inh
CCOc1cccc2cc(C(=O)NC(C)c3ccccc3)c(=N)oc12 (stereo not given),-23%,i,1%,?,26µM*,-12%
COc1ccc(NC(=S)NC2CC3CCCC(C2)N3C2CC2)cc1 (stereo not given),11%,-11,4%,?,-29%,0%
Cc1ccc(S(=O)(=O)N(CC(O)CN2C(=O)NC(C)(C)C2=O)c2cccc(C)c2)cc1 (stereo not given),-4%,-11,1%,-15%,0%,-10%
O=c1oc2ccc(NS(=O)(=O)c3cccc4cccnc34)cc2s1,-23%,0,.,21µM*,23µM*,-25%
c1ccc2c(c1)[nH]c1c(N3CCOCC3)ncnc12,-35%,-17,0%,16µM*,13µM*,-42%
CCS(=O)(=O)c1ncc(N(Cc2ccco2)Cc2ccccc2F)c(C(=O)Nc2cccc(Cl)c2)n1,1%,.,3%,?,?,-22%
CC(C(=O)O)N(C(=O)c1ccccc1)c1ccc(F)cc1 (stereo not given),1%,16,0%,-6%,0%,-10%
Cc1nc2ccc(NC(=O)c3ccc(S(=O)(=O)N(C)c4ccccc4)cc3)cc2s1,1%,-62*,3%,?,23µM*,?
Cc1cc2c(s1)c1cnn(Cc3ccc(C(F)(F)F)cc3F)c(=O)c1n2C,.,.,-2%,.,.,.
Cc1ccc(-c2cc(C(=O)N3CCN(c4ncccn4)CC3)c3ccccc3n2)cc1,-31%,-17,7%,?,16µM*,-2%
COc1ccc(C2=Nc3ccccc3NC(=O)C2N(Cc2ccccc2)C(=O)C2=NNC(=O)CC2)cc1 (stereo not given),5%,-10,.,?,?,?
O=C(CCS(=O)(=O)c1cc(Br)cc2c1N(C(=O)C1CC1)CC2)NCc1ccccc1Cl,-3%,.,-2%,1%,-16%,-3%
Clc1ccc(-c2csc(N/N=C/c3cccnc3)n2)c(Cl)c1,-45%,95,79µM*,?,?,-5%
S=c1cnc2ccccc2[nH]1,-3%,4,11%,?,?,8%
COc1cc2oc3ccccc3c(=O)c2cc1OC,-28%,-51*,.,?,?,-23%
NS(=O)(=O)c1ccc(N/N=C/c2ccccc2C(=O)O)c([N+](=O)[O-])c1,3%,-2,4%,5%,4%,3%
Cc1ccc(NC(=O)C(=O)NCC(c2cccnc2)N2CCN(Cc3ccccc3)CC2)cc1Cl (stereo not given),5%,.,-6%,10µM*,7.3µM*,0%
CCCCC(O)(CCCC)C(=O)N/N=C(\C)c1ccc(Cl)cc1,-5%,-54*,.,?,?,0%
COc1ccc(C(C)(C)C)cc1NC(=O)COc1ccc(-c2nnco2)cc1,-9%,-50*,1%,?,?,1%
CCCN1CNC(=S)N(c2cc(C)ccc2C)C1,-11%,-16,5%,-6%,-9%,-16%
Cc1ccc(C)c(Nc2cc(C(=O)NC3CCCC3)c3ccccc3n2)c1,-1%,.,0%,-18%,?,-3%
Cc1c(Cl)cccc1NC(=O)CCn1c(=O)c2cccn2c2ccccc21,2%,.,0%,?,16µM*,4%
CCOC(=O)C1=C(C)N=C2c3ccccc3C(=O)C2C1c1ccc(Cl)cc1 (stereo not given),-63%,-52*,12%,?,?,?
COc1ccc(N=c2scc(-c3ccc(S(=O)(=O)N4CCOCC4)cc3)n2CCCO)cc1,.,.,7%,.,.,.
O=C1CC(c2ccccc2)Cc2[nH]c(=O)c(C(=O)Nc3ccc(OC(F)(F)F)cc3)cc21 (stereo not given),6%,.,-2%,13%,-9%,-7%
SMILES,HepG2 tox,IL1B secr inh,TDP1 block,DT40 TDP1 CPT,DT40 TDP1 no CPT,TGFb SMAD3 inh
CC(C)N1C(=O)CC(Nc2cccc3cccc(N)c23)C1=O (stereo not given),7%,-1,6%,23µM*,21µM*,0%
COc1cc2ncnc(Nc3ccc4c(c3)OCO4)c2cc1OC,8%,?,.,-24%,-1%,7%
O=C(Nc1nnc(-c2ccc(Cl)cc2)o1)C1CCCCC1,18%,8,.,?,18µM*,15%
COc1ccc(CCNC(=O)CCCCCNc2nc(=S)[nH]c3ccccc23)cc1OC,1%,-9,0%,?,18µM*,8%
CC(C)CN(C[C@@H](OP(=O)(O)O)[C@H](Cc1ccccc1)NC(=O)O[C@H]1CCOC1)S(=O)(=O)c1ccc(N)cc1,.,.,.,10%,3%,.
O=C(Cn1ccc2cc(S(=O)(=O)N3CCCCCC3)ccc21)NCc1ccccc1Cl,-21%,.,11%,?,?,-37%
CN1CCN(CCCNC(=O)c2ccc(/C=C3\Oc4ccccc4N(Cc4ccccc4F)C3=O)cc2)CC1,-106%,61,2%,?,21µM*,18µM*
CCOCC(=O)N1CCN(c2ccc(F)cc2)CC1,-15%,-8,-6%,2%,-8%,2%
c1cc(NC2CC2)nc(-c2ccoc2)n1,.,.,.,-10%,-3%,.
CN(C)CCNC(=O)CCCn1c(=O)c2cccn2c2ccccc21,0%,.,9%,15%,-3%,-3%
Cc1ccc(C)c(C(=O)N2CCC(c3nc4c(nnn4Cc4ccccc4)c(=O)[nH]3)CC2)c1,-9%,.,3%,?,8.2µM*,11µM*
COC(=O)[C@H](Cc1ccccc1)NC(=O)c1ccc2ccccc2n1,2%,-5,5%[0.0935 µM],10%,-15%,-1%
Cc1cc(Br)c2c(c1)[C@](O)(c1cn(C)c3ccccc13)C(=O)N2C,.,-9,.,16µM*,23µM*,.
